The results in this text go back to PubChem BioAssay (NCATS).

Records with an inconclusive call do not appear. Values without a mark were called inactive. The source made the active and inactive calls. Calls come from the whole dose curve; as a rule, active = well fitted inhibition curve with a large enough effect; inconclusive = small, poorly fitted or top-dose-only effect; inactive = flat fitted curve, though single readings scatter.
Potency is the fitted concentration of half-maximal effect.

The subject of this experiment is ATS95. The experiment in a line: qHTS profiling for inhibitors of Plasmodium falciparum proliferation (AID 504749).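 For activity, negative = inhibition: 0% = DMSO vehicle and full inhibition = artemisinin control.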 Note: nearly all actives have a fitted effect of over 60% in size. The conditions noted are these: P. falciparum in erythrocytes, SYBR Green DNA, 72 h; series mostly up to 28.7 µM; activity, negative = inhibition: at the top concentration. Put shortly:
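Quantitative HTS: compounds pinned into medium, infected erythrocytes added (0.3% parasitemia, 2.5% hematocrit), 72 h culture at 37 C under 5% CO2. Saponin/Triton lysis with SYBR Green I, overnight RT, then fluorescence read.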
On the technique in general: qHTS replaces the single test concentration by a dilution series.
With `CN1CCC[C@@H]1c1cccnc1`, the “activity, negative = inhibition” value is 7.09%.
The same measure, in the same setting: to `O=C(Nc1ccc(Oc2ccc(Cl)cc2)c(Cl)c1)c1cc(I)cc(I)c1O` belongs -15.2%.
In the case of `COc1cccc(CCc2ccccc2OCC(CN(C)C)OC(=O)CCC(=O)O)c1` (configuration not stated), the Potency was 5.62 µM (active).
On to `CCOc1ccc(Cc2nccc3cc(OCC)c(OCC)cc23)cc1OCC`, for which the “activity, negative = inhibition” value was -0.312% [at 12.8 µM].
Same read-out and setting: to `CC(C)COC(=O)c1ccc(N)cc1` belongs -40.8%.
Turning to `CCCCC(CC)CN=C(N)NC(N)=NCCCCCCN=C(N)NC(N)=NCC(CC)CCCC` (configuration not stated), the Potency is 1.41 µM (active).
Same read-out and setting: to `O=C(CCCN1CCC(O)(c2ccc(Br)cc2)CC1)c1ccc(F)cc1` belongs 3.16 µM (active).
Consider `C[C@@H]1C(=O)NC2=Nc3cccc(Cl)c3CN21`, for which the “activity, negative = inhibition” value is -4.55%.
On the same count and under the same terms, the figure for `Oc1ccc(Cl)c2cccnc12` is -3.18%.
For `CNCCC=C1c2ccccc2CCc2ccccc21`, the Potency was 5.62 µM (active).
The same measure, in the same setting: the figure for `CC[N+](CC)(CCNC(=O)C(=O)NCC[N+](CC)(CC)Cc1ccccc1Cl)Cc1ccccc1Cl` is 2.82 µM (active).
`CN(C)CC/C=C1\c2ccccc2Sc2ccc(Cl)cc21`: the Potency is 11.2 µM (active).
Turning to `CCCCCCCCCCCCCCCCCC(=O)OCC(O)CO` (configuration not stated), the “activity, negative = inhibition” value is 6.58%.
Take `NC(CS)C(=O)O` (configuration not stated): the Potency is 12.6 µM (active).
With `CCN(CC)C(=O)/C(C#N)=C/c1cc(O)c(O)c([N+](=O)[O-])c1`, the “activity, negative = inhibition” value is -7.05%.
On the same count and under the same terms, the figure for `CC(C)N=C(N)/N=C(\N)Nc1ccc(Cl)cc1` is -22.8% [at 12.8 µM].
As to `CCCCc1nc(Cl)c(CO)n1Cc1ccc(-c2ccccc2-c2nn[nH]n2)cc1`, the Potency was 12.6 µM (active).
Consider `CCCCCCCCCCCCCCNCCO`, for which the “activity, negative = inhibition” value is -7.21%.
Consider `COc1ccc(C2C(=O)c3ccccc3C2=O)cc1`, for which the “activity, negative = inhibition” value was 0.261%.
Same read-out and setting: the figure for `Oc1ccc(O)cc1` is -10.6%; for `O=C1[C@H]2CCCC[C@H]2C(=O)N1CCCCN1CCN(c2nsc3ccccc23)CC1` it is -9.79%.
As to `Cc1ccc(O)c2ncccc12`, the “activity, negative = inhibition” value is -22.2%.
